The text below walks through data of PubChem BioAssay (NCI).

Among the test systems are NCI-H23 lung; NCI-H226 lung; NCI-H322M lung; HOP-62 NSCLC; NCI-H460 lung; HOP-92 NSCLC; NCI-H522 lung; A549/ATCC NSCLC; 786-0 renal; COLO 205 colon; DU-145 prostate; K-562 leukemia; MALME-3M melanoma; MDA-MB-231 breast; SF-268 CNS; SF-295 CNS; SF-539 CNS; UACC-257 melanoma; M14 melanoma; RXF 393 renal.
Holding throughout (assay): NCI-60 one-dose screen, 48 h (100 = growth as untreated, 0 = no growth, -100 = all killed)
Holding throughout (conditions): 10 µM unless noted

Molecules are shown by their SMILES. The panel holds about 83,000 compounds, 20% with a hit somewhere; the sample as a whole holds those more often.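 Results are percent growth after 48 hours of single-concentration exposure. 100 means growth as in untreated cells, lower positive values show inhibition; negative values down to -100 show cell death.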 A number with no mark means an inactive call. Calls of active or inactive are those of the source. The calls were made as follows: active = growth percent below 10; inactive = the rest.

In the case of `CC1=C(C)C(=O)O[C@@H]([C@](C)(O)[C@]2(O)CC[C@@]3(O)[C@@H]4C[C@H]5O[C@]56CC=CC(=O)[C@]6(C)[C@H]4CC[C@]23C)C1`, the growth is -22% (active) in the assay on NCI-H23 lung; -45.2% (active) in the assay on NCI-H226 lung; -15.5% (active) in the assay with NCI-H322M lung; 2.69% (active) in the assay on HOP-62 NSCLC; 5.64% (active) in the assay with NCI-H460 lung; 15.7% with HOP-92 NSCLC. For the same compound, the growth is -59.5% (active) with NCI-H522 lung; 7.89% (active) in the assay with A549/ATCC NSCLC; -30.7% (active) in the assay with 786-0 renal; -83.1% (active) with COLO 205 colon; 7.11% (active) in the assay on DU-145 prostate; 3.63% (active) in the assay on K-562 leukemia. Moreover, the growth in the assay with MALME-3M melanoma is -4.58% (active); in the assay with MDA-MB-231 breast it was 30.3%; in the assay on SF-268 CNS, -22.6% (active); in the assay on SF-295 CNS, 4.3% (active); in the assay with SF-539 CNS it was -10.1% (active); in the assay on UACC-257 melanoma, 6.11% (active). In addition, in the assay on M14 melanoma, the growth is 11.3%.
On to `C/C(=C\c1ccn(-c2ccc(N)cc2F)n1)[C@@H]1C[C@@H]2O[C@]2(C)CCC[C@H](C)[C@H](O)[C@@H](C)C(=O)C(C)(C)[C@@H](O)CC(=O)O1`, for which the growth is 25.2% in the assay on NCI-H23 lung; 35.6% in the assay on NCI-H226 lung; 15.5% in the assay with NCI-H322M lung; 36.4% with HOP-62 NSCLC; 11% with NCI-H460 lung; 49% in the assay with HOP-92 NSCLC. The growth in the assay with NCI-H522 lung is 10.2%; with A549/ATCC NSCLC it was 22.5%; in the assay with 786-0 renal, 18.1%; in the assay on COLO 205 colon, -5.18% (active); in the assay on DU-145 prostate, -19.4% (active); with K-562 leukemia, 11.8%. The growth in the assay with MALME-3M melanoma was 30.9%; with MDA-MB-231 breast it was 20.8%; in the assay with RXF 393 renal it was -7.39% (active); with SF-268 CNS, 29.7%; in the assay on SF-295 CNS it was 8.62% (active); in the assay with SF-539 CNS, -4.08% (active). Also, the figures for the growth with UACC-257 melanoma and with M14 melanoma were 56.3% and -5.99% (active), respectively.
In the case of `COc1ccc2c(c1)C1(C)CCN(C)CC(C1)C2O` (stereo unspecified), the growth is 98.1% in the assay on NCI-H23 lung; 81.7% in the assay with NCI-H226 lung; 105% in the assay with NCI-H322M lung; 100% with HOP-62 NSCLC; 105% with NCI-H460 lung; 101% in the assay with HOP-92 NSCLC. Besides, the growth with NCI-H522 lung was 90.2%; in the assay with A549/ATCC NSCLC, 95.1%; with 786-0 renal it was 94.8%; with COLO 205 colon, 103%; in the assay on DU-145 prostate, 104%; in the assay on K-562 leukemia, 99.9%. The growth is 93.3% in the assay with MALME-3M melanoma; 113% in the assay on MDA-MB-231 breast; 97% with RXF 393 renal; 100% in the assay with SF-268 CNS; 97.2% in the assay with SF-539 CNS; 97% with UACC-257 melanoma. Further, in the assay on M14 melanoma, the growth is 98.1%.
`O=C(O)c1ccccc1N(CCO)CCCl`: the growth with NCI-H23 lung was 99%; in the assay on NCI-H226 lung, 102%; with NCI-H322M lung it was 90.3%; in the assay on HOP-62 NSCLC, 95.1%; in the assay with NCI-H460 lung, 111%; with HOP-92 NSCLC, 79.3%. The growth in the assay on NCI-H522 lung is 93.3%; in the assay with A549/ATCC NSCLC, 98.1%; in the assay with 786-0 renal, 107%; in the assay with COLO 205 colon, 100%; in the assay on DU-145 prostate, 103%; in the assay on K-562 leukemia, 100%. Further, the growth is 87.1% with MALME-3M melanoma; 112% in the assay with MDA-MB-231 breast; 102% with RXF 393 renal; 103% in the assay on SF-268 CNS; 99.8% in the assay with SF-295 CNS; 84.6% in the assay with SF-539 CNS. Further, the results for the growth with UACC-257 melanoma and in the assay on M14 melanoma were 99% and 96%, respectively.
Turning to `CC1=CC(=O)CCC12CCOC2=O` (stereo unspecified), the growth was 102% in the assay with NCI-H23 lung; 101% in the assay on NCI-H226 lung; 96.4% in the assay on NCI-H322M lung; 99.5% in the assay on HOP-62 NSCLC; 102% in the assay with NCI-H460 lung; 102% in the assay on HOP-92 NSCLC. The growth with NCI-H522 lung was 96.1%; with A549/ATCC NSCLC, 97.8%; in the assay with 786-0 renal it was 93.9%; in the assay with COLO 205 colon, 116%; with DU-145 prostate, 106%; with K-562 leukemia it was 97.1%. Moreover, the growth was 89.9% with MALME-3M melanoma; 108% with RXF 393 renal; 103% with SF-268 CNS; 95.8% in the assay on SF-295 CNS; 92.9% in the assay on SF-539 CNS; 97.9% in the assay with UACC-257 melanoma. Further, the growth in the assay with M14 melanoma is 102%.
As to `Cn1cc(C(=O)C[n+]2ccccc2)c2ccccc21`, the growth in the assay on NCI-H23 lung was 91.7%; in the assay on NCI-H226 lung, 99.1%; in the assay with NCI-H322M lung, 104%; in the assay on HOP-62 NSCLC, 95.6%; with NCI-H460 lung, 107%; in the assay with HOP-92 NSCLC it was 92.1%. In addition, the growth was 96.9% with NCI-H522 lung; 102% in the assay with A549/ATCC NSCLC; 97.4% with 786-0 renal; 101% in the assay on COLO 205 colon; 109% in the assay with DU-145 prostate; 106% in the assay with K-562 leukemia. Also, the growth in the assay on MALME-3M melanoma was 96.7%; in the assay with MDA-MB-231 breast, 100%; with RXF 393 renal, 99.6%; in the assay on SF-268 CNS it was 94.7%; in the assay on SF-295 CNS, 102%; with SF-539 CNS it was 89.6%. Further, the growth with UACC-257 melanoma is 111%; in the assay on M14 melanoma, 99.2%.
For the compound `COc1ccc(N)cc1OC`, the growth in the assay on NCI-H23 lung was 105%; in the assay with NCI-H226 lung, 107%; with NCI-H322M lung it was 114%; in the assay on HOP-62 NSCLC it was 104%; in the assay with NCI-H460 lung it was 119%; in the assay with HOP-92 NSCLC it was 91.2%. In addition, the growth in the assay on NCI-H522 lung was 103%; with A549/ATCC NSCLC, 105%; in the assay on 786-0 renal, 102%; in the assay with COLO 205 colon, 109%; with K-562 leukemia, 129%; in the assay with MALME-3M melanoma, 129%. Moreover, the growth in the assay on MDA-MB-231 breast was 87.1%; with RXF 393 renal, 125%; with SF-268 CNS, 106%; in the assay with SF-295 CNS it was 93.9%; in the assay on SF-539 CNS, 110%; in the assay with UACC-257 melanoma it was 107%. In addition, the growth in the assay with M14 melanoma was 109%.
